# From PubChem BioAssay (NCI)
# This is part of a sample that, as a whole, favours compounds with a hit. Of some 79,000 tested, about 15% had one in any assay. Values without a mark were called inactive. Activity calls are given as the source filed them. Rule as the data show it: active = growth inhibition above about 70%; inactive = the rest.
# Experiment: NCI Yeast Anticancer Drug Screen. Data for the mec2-1 strain (AID 157)
# Conditions: S. cerevisiae mec2-1 strain, at 50.0 µM, active compounds read high
# In short: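 mec2-1 yeast strain, carrying an alteration in DNA damage repair or cell cycle control, was exposed to compounds; growth inhibition was measured relative to vehicle-treated controls.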
row,SMILES,growth inhibition
1,CC(=O)C1SCC[S+]1C (stereo not given),-7.6%
2,C=CS(=O)(=O)c1ccc(NC(=O)Nc2ccc(Cl)cc2)cc1,1.7%
3,Cc1ccc(C(=O)C2CC2c2ccccc2)cc1 (stereo not given),-1.9%
4,O=C1NCC2Cc3ccccc3C(c3ccccc3)=C12 (stereo not given),-1.1%
5,OCCOc1ccc(Cl)cc1Cl,-32%
6,Nn1c(=S)[nH]nc(/C=C/c2ccc3c(c2)OCO3)c1=O,20.1%
7,CCCS(=O)(=O)CCC(=O)c1cccs1,-12.1%
8,COC(=O)C(=C/c1ccc(OC)cc1)/C(C(=O)O)=C(/C)c1ccccc1,17.1%
9,O=C1CC(C2OCOC3COCOC32)CC(=O)N1 (stereo not given),-5.1%
10,O=C(CCl)Nc1ccc(O)c2ccccc12,4.65%
11,CCN(CC)CCCNc1cc(O)cc2cccnc12,5%
12,CC12CC3CC(C)(C1)CC(N=[N+]=[N-])(C3)C2,-9.6%
13,C=C1C(=O)O[C@H]2/C=C(/C)C3=CC(=O)[C@@](C)(C[C@@H](OC(=O)/C(C)=C\C)C12)O3 (stereo not given in full),80.8% (active)
14,CSC1(C)C(=O)Nc2cc(C(F)(F)F)ccc21 (stereo not given),1.5%
15,O=C1CC2C(=O)N(Cc3ccccc3)C(=O)C2C(=O)N1 (stereo not given),-12.9%
16,COc1ccc(N2CCN(CC(O)COc3ccc(Cl)cc3)CC2)cc1 (stereo not given),18.9%
17,CC(C)=Cc1cc(C(=O)Nc2ccc(Cl)c(Cl)c2)nc(N)n1,-45.4%
18,Cc1cc(C)c2c(=O)c3c(oc2c1)O[C@@](C)(CO)C[C@@H]3c1ccccc1,11.2%
19,COc1ccc(C2=C/C(=C/c3cccs3)C(=O)O2)cc1,1.45%
20,N#CC(=C1c2ccccc2-c2ccccc21)c1ccccc1,7.1%

row,SMILES,growth inhibition
1,Cc1ccccc1NC(=O)NN,-24.1%
2,CCC(C)N(C(C)=O)C(C)CC (stereo not given),-17.2%
3,CC(C)(Oc1ccc(Cl)cc1)C(=O)NC1CC(C)(C)N(O)C(C)(C)C1,4.95%
4,c1ccc(N=C2N=c3ccccc3=C2c2c(Nc3ccccc3)[nH]c3ccccc23)cc1,5.5%
5,CC(C)N(CC(=O)NC(=O)c1ccccc1)Cc1ccccc1,-8.4%
6,Nc1nc2c(nc(OCc3ccccc3)n2C2OC(CO)C(O)C2O)c(=O)[nH]1 (stereo not given),10.8%
7,Clc1cnnc(Cl)c1N/N=C/c1ccco1,-0.05%
8,COc1ccc(C(=O)O/N=C2/CCC/C2=C\c2ccccc2)cc1,13.2%
9,COC(=O)c1nnn(-c2c(C)cccc2C(C)C)c1C(=O)c1ccccc1,-2.45%
10,O=C1O[C@@H](c2ccccc2)C[C@@H]1CN1CCOCC1,13.7%
11,Cc1ccc2c(c1)C(C(C)C)CCC2(C)C (stereo not given),-8.1%
12,CC1(O)c2ccccc2-c2nc3ccccc3nc21 (stereo not given),14.4%
13,Nc1cccc(=O)[nH]1,-10.2%
14,CCCCc1c2c(nc3c1CCC/C3=C\c1ccccc1)C(=O)CCC2,9.1%
15,Cn1ncc2c(=S)nc[nH]c21,-4.9%
16,CCC1(C(Cl)(Cl)Cl)C=CC(=O)C=C1,13.3%
17,O=C(O)C1OC1(c1ccccc1Cl)c1ccccc1Cl (stereo not given),-13.2%
18,O=S(=O)(CS(=O)(=O)c1ccccc1Br)c1ccccc1Br,30.3%
19,Cc1nc2c(Cl)cc(Cl)cc2c(Cl)c1CCCl,30.2%
20,CC(C)CCCC(C)C1CCC2C3CC=C4CC(OC5CCC6(C)C(=CCC7C6CCC6(C)C(C(C)CCCC(C)C)CCC76)C5)CCC4(C)C3CCC12C (stereo not given),-12.8%
